Screens: PubChem, National Center for Advancing Translational Sciences (NCATS)
Most compounds without a hit are left out; they make up all but 7.9% or so of the library.
FMDV antiviral: foot and mouth disease virus antiviral activity; FMDV antiviral cell-based qHTS; Potency, µM (highest dose often 57.9 µM), inactives show at the highest dose activity change, negative = inhibition, hits mostly inhibitors; 410,000 compounds, 1.2% hits; calls by dose curve; tested in HEK293T cells; also: read-out not given here; potency is read from the fitted curve at half-maximal effect; nearly all actives have a fitted effect of over 45% in size
Marburg entry inh: blocks Marburg virus binding to or entry into cells; Marburg virus pseudotyped entry inhibition, cell reporter; Potency, µM (series often up to 37.8 µM), inactives show at the top dose activity change, negative = inhibition, most hits filed as inhibitors; 300,000 compounds, 1.8% hits; calls by dose curve; tested in HEK293 cells; also: potency is read from the fitted curve at half-maximal effect
HCV inh: blocks hepatitis C virus. Huh7.5.1 HCVcc-Cre infection, luciferase reporter, 44 h. Potency, µM (highest dose often 41.8 µM), inactives show at the highest dose activity change, negative = inhibition, actives largely listed as inhibitors. 340,000 compounds, 3.4% hits. AID 651820; active = well fitted inhibition curve with a large enough effect; inconclusive = small, poorly fitted or top-dose-only effect, or another doubt; inactive = no such curve, though single readings can be large or run the other way; also: potency is read from the fitted curve at half-maximal effect
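Reporter virus HCVcc-Cre (~0.5 moi) infects cells exposed to compound; seeding density 1,000 cells/well with 4 h settling beforehand. Luminescence, 15 sec read, taken 44 h post-infection following a 15 min RT substrate incubation.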
LASV entry inh: Lassa virus entry inhibition | Lassa virus pseudotype entry inhibition, cell reporter | Potency, µM (titrated, usually from 37.9 µM), inactives show at the top dose activity change, negative = inhibition, usual class: inhibitors | 300,000 compounds, 1.2% hits | AID 540256; calls by dose curve; tested in HEK293 cells; also: potency is read from the fitted curve at half-maximal effect; nearly all actives have a fitted effect of over 50% in size
HCMV antiviral: blocks human cytomegalovirus replication; activity change, negative = inhibition, % at 57.5 µM; HFF cells, HCMV-luciferase reporter, 72 h; active compounds read low; 410,000 compounds, 4.5% hits; in the data active = activity change below about -60%; inconclusive = no clear call, values can overlap the other calls; inactive = above about -39%
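Inhibition of viral replication was scored as loss of reporter luminescence in HFFs infected with HCMV-luciferase (MOI 1 PFU/cell) for 72 h; compounds tested at 2 doses, normalized to buffer and Salinomycin controls.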
Starred values were filed as active, the others as inactive; u = inconclusive; x = no result given; ! = a repeat was not active; [ ] = remark or other dose. % is scaled to controls: 0 for no effect and ±100 for the full control effect.

SMILES	FMDV antiviral	Marburg entry inh	HCV inh	LASV entry inh	HCMV antiviral
O=C(NC12CC3CC(CC(C3)C1)C2)c1ccc(-c2ccc(Cl)cc2)o1	4%	u	u	u	-24
O=C(O)CCSc1nc2ccccc2s1	40µM*	-22%	0%	-14%[14.3 µM]	-82*
Cc1ccc(-n2ncc3c2ncn2c(C)nnc32)cc1C	x	-10%	1%	-12%	-67*
CCOC(=O)c1sc2ccccc2c1S(=O)(=O)Nc1cccc(C(F)(F)F)c1	62%	x	x	29%[46.1 µM]	0
COCCNC(=O)c1ccc(-n2c(-c3ccccc3)cc3c2CCCCC3)cc1	17%	x	x	u	-99*
NCC12CC3CC(C1)CC(CN)(C3)C2	-16%	18µM*	-1%	-12%	-5
CCN(CC)S(=O)(=O)c1cccc(-c2nnc(SCc3nc4ccccc4s3)o2)c1	0%	u	7.1µM*	u	-7
CCOC(=O)[C@]12Cc3c(cc(OC)c(OC)c3OC)[C@H]1N(Cc1ccccc1)C(=O)c1cc(F)c(F)cc12	-28%	x	x	x	-61*
Cc1ccc(-c2nc(S(=O)(=O)c3ccccc3)c(SCC(=O)NCC3CCCO3)o2)cc1 (stereo not given)	-17%	-11%[46.1 µM]	u	u	-60*
CN[C@@H]1C[C@@H](c2ccc(Cl)c(Cl)c2)c2ccccc21	x	4.6µM*	x	13µM*	x
COc1cc(-c2c(C#N)c(N)nc3c2c(C)nn3-c2ccc(C)c(C)c2)cc(OC)c1OC	-13%	21µM*	u	u	136
COc1ccccc1N(CC(=O)NC1CCCC1)S(=O)(=O)c1ccc(C)cc1	3%	-10%	-9%	u	-17
CC(C)(C)c1ccc(Oc2ccc(NC(=O)CCC(=O)OCC(=O)c3ccccc3)cc2)cc1	-13%	1%[46.1 µM]	x	u	-9
Cc1ccc(C(=O)Nc2nnc(-c3ccco3)o2)cc1	-22%	u	-4%	u	-12
COc1ccc(CCNC(=O)c2ccc3c(c2)N(Cc2cc(C)ccc2C)C(=O)c2ccccc2S3=O)cc1OC (stereo not given)	-20%	-21%[46.1 µM]	x	u	-11
S=C(c1ccc(Cl)cc1)N1CCOCC1	1%	2%	7%	-1%	-25
Cc1cccn2c(=O)c(C(=O)N3CCN(c4ccc(Cl)cc4)CC3)cnc12	-21%	x	x	u	-8
O=C(COC(=O)c1nsc(Cl)c1Cl)NC1CCCCC1	-6%	-14%[46.1 µM]	18%	14%	-5
COc1cccc2cc(C(C)N(CCCN3CCOCC3)C(=S)Nc3cc(C)cc(C)c3)oc12 (stereo not given)	-20%	u	-14%	-21%[46.1 µM]	0
Nc1c(Cl)cc(-c2csc(N3CCCC3c3nc4cc(Cl)c(Cl)cc4n3CCCO)n2)cc1Cl (stereo not given)	8%	x	2µM*	x	17
CCOC(=O)C1(Cc2ccccc2)CCN(Cc2cn[nH]c2-c2ccccc2)CC1	u	x	u	x	-78*
COc1cc(OC)c(OC)cc1CN1CCCC(C(=O)c2ccccc2SC)C1 (stereo not given)	-1%	u	-1%	-21%	-11
Cc1nc(N(CCO)C2CCCCC2)c2nnn(Cc3ccccc3)c2n1	-18%	10µM*	-12%	-10%[46.1 µM]	-15
O=C(O)C1CCCCC1SC1=C([S+](=O)([O-])NC2CCCCC2)CCCC1 (stereo not given)	x	9%[14.2 µM]	x	x	x
COc1cc(/C=N/n2c(-c3ccccc3)n[nH]c2=S)cc(OC)c1OC	-29%	u	6%	u	28
SMILES	FMDV antiviral	Marburg entry inh	HCV inh	LASV entry inh	HCMV antiviral
CC1=C(C(=O)Nc2ccc(C)cc2)C(c2ccco2)NC(=O)N1 (stereo not given)	-21%	15%	20%	-11%	-8
Cn1c2ccccc2c2cc(C(=O)NNC(=O)CCl)sc21	16µM*	u	u	-18%	-21
CCCC(O)(c1ccc(Cl)cc1)C(CN1CCOCC1)c1ccc(Cl)cc1 (stereo not given)	u	7.9µM*	14%	-16%[46.1 µM]	-21
S=C(NCCCN1CCOCC1)N1CCN(c2ccccc2)CC1	-11%	7%	7%	5%	u
C=CCn1c(C)c(/C=C/c2cc[n+](C)cc2)c2ccccc21	u	2.8µM*	u	u	-96*
O=C(c1cccs1)N1C[C@@H](O)[C@@H](n2cc(C3CC3)nn2)C[C@@H]1c1ccccc1	x	x	x	8%[46.1 µM]	x
C/C(=N/Nc1ccccc1C(=O)O)c1cccs1	81%	6%	17%	u	68
COC(=O)c1c(NC(=O)C2CC2)sc2c1CCCC2	-9%	x	10µM*	x	2
NS(=O)(=O)c1ccc(N2N=C(c3ccccc3)CC2c2cccc(F)c2)cc1 (stereo not given)	-16%	u	u	u	-12
O=C(Nc1ccc(Oc2ccccc2)nc1)C1CCN(Cc2cccc(F)c2)CC1	u	u	x	-15%	-69*
CC1CCN(C(=O)C2CCN(c3ncnc4c3nc3n4CCCCC3)CC2)CC1	u	x	1%	x	u
CC(=O)C1=C(O)C(=O)N(Cc2ccccc2)C1c1ccc(F)cc1 (stereo not given)	-11%	x	13%	x	-77*
COc1cc(Nc2c3c(nc4ccccc24)CCCC3)cc(OC)c1OC	-10%	4.5µM*	-21%	-19%[46.1 µM]	-36
C=CCn1c(SCc2csc(C)n2)nc2sc3c(c2c1=O)CCCCC3	-29%	-20%	-21%	u	6
COc1ccc(CCNC(=O)CN2C(=O)COc3ccc(S(=O)(=O)N4CCCC4)cc32)c(OC)c1	3%	u	u	-6%[46.1 µM]	-63*!
C/C(=N\NC(=O)C12CCC(C)(C(=O)O1)C2(C)C)c1ccccc1O (stereo not given)	4%	x	u	x	-103*
CCOc1cc(CNC(=O)c2ccc3c(c2)N(C)C(=O)C2CCCCN32)cc(OCC)c1OCC (stereo not given)	-24%	x	x	-19%[46.1 µM]	-2
CCOc1ccccc1C1C2=C(COC2=O)Nc2cc3c(cc21)OCO3 (stereo not given)	0%	u	u	u	-94*
COc1ccc(-c2cc(N)n(S(=O)(=O)c3c(F)c(F)c(F)c(F)c3F)n2)cc1OC	u	2.3µM*	u	u	-102*
COc1ccc(NS(=O)(=O)c2cc(NC(=O)CCSc3ccccc3)ccc2OC)cc1	24%	u	u	u	-39
CCOc1ccc2nc(N(Cc3cccnc3)C(=O)c3ccco3)sc2c1	37%	x	x	-16%[46.1 µM]	-7
O=C(Nc1ccccc1C(F)(F)F)C1CCN(S(=O)(=O)Cc2ccccc2)CC1	-11%	-15%[46.1 µM]	x	-9%[46.1 µM]	2
CCCCCC(=O)N1C[C@H](n2cc(-c3ccc(F)cc3)nn2)[C@@H](O)C[C@H]1c1ccc(C)cc1	x	x	x	3%[46.1 µM]	x
CCCC(=O)NC1CCCc2c1cnn2-c1ccc(C)c(C)c1 (stereo not given)	17%	x	-20%	x	-24
Nc1nc(-c2ccc(Cl)cc2)nnc1-c1ccc(Br)cc1	12%	u	8%	9%[46.1 µM]	-5
COc1ccc(N2CCN(c3nc(NCCc4ccc(OC)c(OC)c4)nc(OC)n3)CC2)cc1	25µM*	u	11µM*	u	-90*
